Screening results: PubChem, several laboratories
Shown are actives, neighbours in structure and some others; about 0.74% of the full set was active somewhere.
eLon inh: inhibitors of E. coli Lon protease. P0A9M0. purified E. coli Lon protease, fluorescence polarization. inhibition, % at 7.94 µM. hit rate 0.42% among 360,000; in the data active means inhibition above about 13%, passing the limit was not always enough;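 further: 0% = enzyme with probe and DMSO and 100% = no enzyme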
LANA DNA inh: blocks KSHV LANA C-terminal domain binding to DNA | AID 504423 | inhibition, % at 9 µM | hit rate 0.078% among 340,000 | MBP-C-LANA/FAM-LBS DNA binding, fluorescence polarization;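 active means highest replicate inhibition at or above 60% at 9 µM, even if other replicates fall short; inactive means all replicates below 60% inhibition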;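 further: 0% = neutral control wells and 100% = 4 µM acridine orange control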
Keap1 Nrf2 FP: inhibitors of human Keap1-Nrf2 protein-protein interaction. Q14145. Keap1 Kelch-Nrf2 peptide fluorescence polarization, 1536-well. inhibition, % at 9.4 µM. hit rate 0.15% among 340,000. AID 504523; in the data active means inhibition above about 12%;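 further: human Keap1 Kelch domain with fluorescein labeled Nrf2 9mer peptide probe; 0% = neutral control wells and 100% = peptide positive control; higher means more block of Keap1 binding to Nrf2 peptide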
Target sequence (Q14145 whole entry, looked up, the tested form may be a part): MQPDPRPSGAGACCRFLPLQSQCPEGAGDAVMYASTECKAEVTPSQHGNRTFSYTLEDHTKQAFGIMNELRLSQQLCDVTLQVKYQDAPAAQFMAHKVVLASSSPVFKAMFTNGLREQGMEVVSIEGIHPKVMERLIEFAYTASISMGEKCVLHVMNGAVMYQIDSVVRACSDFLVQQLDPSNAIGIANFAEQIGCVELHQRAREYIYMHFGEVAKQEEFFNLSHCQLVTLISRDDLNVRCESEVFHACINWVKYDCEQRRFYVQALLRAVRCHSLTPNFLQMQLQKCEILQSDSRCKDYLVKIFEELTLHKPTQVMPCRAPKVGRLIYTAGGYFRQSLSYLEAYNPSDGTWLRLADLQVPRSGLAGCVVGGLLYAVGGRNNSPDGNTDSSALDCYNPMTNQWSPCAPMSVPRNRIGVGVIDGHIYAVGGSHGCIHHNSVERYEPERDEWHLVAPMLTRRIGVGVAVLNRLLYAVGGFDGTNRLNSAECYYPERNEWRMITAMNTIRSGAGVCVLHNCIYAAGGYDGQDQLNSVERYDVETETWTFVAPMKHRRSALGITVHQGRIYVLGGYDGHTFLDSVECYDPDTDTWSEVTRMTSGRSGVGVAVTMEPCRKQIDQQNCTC
cardiac RTF act: increases calcium sensitivity of human cardiac regulated thin filaments; hit rate 0.24% among 340,000; activation, % at 7.2 µM; P19429+P45379; AID 493008; IANBD-labeled TnC RTF fluorescence at EC20 calcium; 0% EC20 calcium, 100% full calcium;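 active means activation above the mean over all tested compounds plus 3 SD, cut at about 30% in these data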;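 further: rise in fluorescence read as greater calcium sensitivity of cardiac thin filaments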
Cardiac RTF inh: cardiac RTF calcium desensitization. IANBD-labeled cardiac RTF, Ca2+ fluorescence. inhibition, % at 7.15 µM. hit rate 0.12% among 340,000. AID 493244;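 active means inhibition above the mean inhibition of all tested compounds plus 3 SD, cut at about 17% in these data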;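 further: assay run at fixed EC70 calcium of 1.6 mM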
eLon confirm: confirmation of E. coli Lon protease inhibitors. shares compounds with eLon inh. purified E. coli Lon, fluorescence polarization. hit rate 31% among 1,400. inhibition, % at 7.94 µM; in the data active means inhibition above about 16%;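 further: 0% = enzyme with probe and DMSO and 100% = no enzyme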
Starred values were filed as active, the others as inactive; · = not tested or not shown.

SMILES	eLon inh	LANA DNA inh	Keap1 Nrf2 FP	cardiac RTF act	Cardiac RTF inh	eLon confirm
O=C(C[C@@H]1C[C@H]2c3cc(NC(=O)C4CCC4)ccc3O[C@H]2[C@@H](CO)O1)NCc1ccc(-c2ccccc2)cc1	-11	·	·	·	·	·
O=C1CN(S(=O)(=O)c2cccc(Cl)c2Cl)CCN1	44*	0	0	-2	0	14
CCOc1ccc(C2Nc3ccccc3NC3=C2C(=O)CC(C)(C)C3)cc1OC (configuration not stated)	29*	1	-2	-2	-12	-2
CCCCCCc1cc2cc(S(=O)(=O)c3ccc(Cl)cc3)c(=O)oc2cc1O	-7	0	-7	5	-5	·
CN(CC(=O)Nc1cc(C(F)(F)F)ccc1-n1cncn1)Cc1nc2ccccc2c(=O)[nH]1	-8	1	-1	-5	2	·
CC(=O)c1c2c3c(c(Br)ccc3n(C)c1=O)C(=O)c1ccccc1-2	50*	5	3	-2	-31	21*
Cc1ccccc1N=Cc1cccc(O)c1O	15*	-1	-3	1	-9	30*
O=C1NC[C@H](CCCCN2CCN(Cc3ccccc3)C(=O)C2=O)N(CCC2CCCCC2)C1=O	-2	·	·	·	·	·
Cc1cc(NC(=O)COC(=O)c2cc(S(=O)(=O)N3CCOCC3)ccc2N2CCCCC2)no1	54*	-2	0	2	-1	9
CC(C)(C)NC(=O)NC(=O)CN1CCc2ccccc21	-10	1	1	0	-4	·
COc1ccc(C(NC(=O)C2CCN(CCOc3ccc(Cl)cc3Cl)CC2)c2cccs2)cc1 (configuration not stated)	-7	·	·	·	·	·
C[C@H](CO)N1C[C@H](C)[C@H](CN(C)Cc2cccc(F)c2)Oc2ncc(Br)cc2C1=O	3	·	·	·	·	·
CCc1ccc(CN(C)Cc2c(C(=O)N3CCOCC3)nc3c(C)cccn23)nc1	-2	·	·	·	·	·
COCCN(C(=O)CN1CCc2ccccc21)c1c(N)n(Cc2ccccc2)c(=O)[nH]c1=O	-195	-2	-11	4	-12	·
CCN(CC(=O)NCc1cccs1)C(=O)c1ccc(S(=O)(=O)Nc2ccccc2)cc1	-6	-1	-3	-8	-21	·
CNc1ncnc2c1ncn2[C@@H]1O[C@H](CO)[C@@H](O)[C@H]1O	0	-1	-2	8	-8	·
C(=Cc1cnc2ccccc2n1)c1ccc2c(c1)OCO2	96*	·	·	·	·	-17
CC1(C(=O)NCc2ccccc2Br)CCN1Cc1csc2ccccc12 (configuration not stated)	3	·	·	·	·	·
COc1ccc(N2CCN(c3cc(C(=O)Nc4cc(OC)c(OC)c(OC)c4)ncn3)CC2)cc1OC	12*	·	·	·	·	1
CN(NC(=O)CN1C(=O)c2ccccc2C1=O)C1=NS(=O)(=O)c2ccccc21	-9	-2	2	-10	-9	·
CSc1ncccc1C(=O)N1CCN(S(=O)(=O)c2ccc(C)cc2)CC1	17*	1	1	-8	-2	0
CC(C)n1c(CNC(=O)c2ccccc2F)nnc1SCC(=O)NC1CCCCC1	-19	-1	-1	-5	-2	·
Cn1c(-c2ccc(F)cc2)cnc1SCC(=O)N1CCCc2ccccc21	19*	0	-6	1	1	2
COc1ccc(-c2nc3c(C)cc(Br)cn3c2Cc2ccc(C)cc2)cc1OC	28*	·	·	·	·	-10
O=C1N=c2ccccc2=C1c1sc(=S)n(NC(=O)c2cccc(O)c2)c1O	4	-1	1	-4	0	·
SMILES	eLon inh	LANA DNA inh	Keap1 Nrf2 FP	cardiac RTF act	Cardiac RTF inh	eLon confirm
CCOC(=O)N1CCN(C(=O)CSc2ccc3nnc(-c4ccccn4)n3n2)CC1	1	-1	0	2	-4	·
CC1=C(C(=O)N2CCCCCC2)CC(CC(=O)NCCN2CCOCC2)C(=O)N1Cc1ccccc1 (configuration not stated)	5	·	·	·	·	·
Cn1c2ccccc2c(=O)c2ccc(NCc3ccc4c(c3)OCO4)cc21	17*	1	1	5	-5	3
O=c1[nH]c2ccccc2nc1/C=C/c1ccccc1	14*	3	-4	16	-4	-36
CCCCn1nnnc1C(c1cccc2ccccc12)N1CCN(C/C=C/c2ccccc2)CC1 (configuration not stated)	-8	·	·	·	·	·
COc1ccc(NC(=O)Nc2nccs2)cc1	16*	-1	1	-2	-2	-3
CN1CCc2c(sc3c2C(=O)NC(c2ccccn2)N3)C1 (configuration not stated)	24*	17	-4	18	-28	-8
COc1ccc(C(C)(NC(C)=O)c2nc(-c3ccccc3OC)cs2)cc1 (configuration not stated)	0	·	·	·	·	·
COc1ccc2nc(-c3ccco3)c(-c3ccco3)nc2c1	19*	17	2	-13	8	-7
CCCCNC(=O)c1nc(C2CCN(S(=O)(=O)c3ccccc3C(F)(F)F)CC2)oc1-c1ccccc1	-1	·	·	·	·	·
N#CC1=C2N=C(N)c3ccccc3N2C2=C(C(=O)CCC2)C1c1ccc(Cl)cc1 (configuration not stated)	3	1	-3	2	3	·
Cc1ccc(S(=O)(=O)N2CN(Cc3ccco3)c3nc4ccccc4nc32)cc1C	15*	1	-5	2	-9	-7
CCN1CCN(Cc2c(O)ccc3c2O/C(=C\c2ccccc2)C3=O)CC1	-47	17	-12	26	-49	·
COc1ccc(N(CC(=O)NC2CCCC2)C(=O)Cn2nnc(-c3ccc(F)cc3)n2)cc1	-2	0	-2	-5	6	·
Cc1cc(C)c(NC(=O)C(C)N2CCCCCC2)c(C)c1 (configuration not stated)	71*	1	1	-5	-3	-5
O=C(NCc1ccccc1)c1cc(C2CCCN(S(=O)(=O)c3cccs3)C2)on1 (configuration not stated)	3	·	·	·	·	·
O=[n+]1c2c(n([O-])c3cc(F)c(N4CCCC4)cc31)CCC2	151*	38	-11	53*	-87	190*
